# PubChem BioAssay (EPA / NIEHS)
# Active and inactive are the calls of the source. Rule for the calls: active = hit-call score of the fitted dose curve at least 0.9, where 1 is the maximum; inactive = score below 0.9.
# Experiment: CEETOX_H295R_CORTISOL: CeeTox H295R High-throughput Steroidogenesis Assay for Cortisol (AID 2283438);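 note: cortisol secreted into medium quantified by LC-MS/MS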
# Settings: actives raise or lower the signal
# Method: CEETOX_H295R is a cell-based, multiplexed-readout assay that uses H295R, a human adrenal gland cell line, with measurements taken at 48 hours after chemical dosing in a 96-well plate.CEETOX_H295R_CORTISOL is one of 23 assay component(s) measured or calculated from the CEETOX_H295R assay. It is designed to make measurements of hormone induction, a form of inducible reporter, as detected with absorbance signals by HPLC-MS-MS technology.Data from the assay component CEETOX_H295R_CORTISOL was analyzed into 1 assay endpoint. This assay endpoint, CEETOX_H295R_CORTISOL, was analyzed with bidirectional fitting relative to DMSO as the negative control and baseline of activity. Using a type of inducible reporter, gain or loss-of-signal activity using HPLC-MS-MS was used to understand synthesis of Cortisol in H295R cell line at 48hr of chemical exposure. To generalize the intended target to other relatable targets, this assay endpoint is annotated to the steroid hormone intended target family, where the subfamily is glucocorticoids.
# Cell culture and media preparation procedures were conducted in accordance with OECD Test No. 456 guidelines, with minor modifications. H295R cells (ATCC CRL-2128) were expanded for 5 passages and frozen in batches in liquid nitrogen. Prior to the steroidogenesis assay, H295R cells were thawed and passed at least 4 times. The maximum passage was 10. Cells were maintained in a 1:1 mixture of DMEM/F12 supplemented with 5ml/L ITS+ Premix (BD Bioscience) and 12.5 ml/L Nu-Serum (BD Bioscience). After seeding cells into 96-well plates at 50-60% confluency, cells were allowed to adhere overnight. Prior to chemical testing, culture medium was replaced with 175 uL medium containing 10 uM forskolin to stimulate steroidogenesis for 48 hours. Following prestimulation, forskolin medium was replaced with medium containing test chemical solubilized in DMSO (ensuring a final concentration of 0.1% DMSO). Test chemicals were incubated for 48 hours, then the medium was removed and split into 2 vials containing approximately 75uL each, and stored at -80 C prior to hormone analysis. For steroid quantification, media samples were shipped to OpAns, LLC (Durham, NC) on dry ice, and samples were thawed to room temperature prior to liquid-liquid extraction. Steroid hormones were extracted from media samples using methyl tertbutyl ether (MTBE). An extra derivatization with dansyl chloride was included for estrogen (estrone and estradiol) detection only. Steroid hormones were separated by HPLC, eluted using a reverse phase C18 gradient with electrospray positive ionization, followed by quantification by tandem mass spectrometry (MS/MS). Data were acquired on a MassHunter Workstation Acquisition version B03.01 (Agilent Technologies, Inc.) and processed using MassHunter Quantitative Analysis for QQQ. Accuracy was determined for each hormone analyte from 3 standards to determine upper and lower limits of quantification (ULOQ and LLOQ, respectively) using a 7-point standard curve. Precision and accuracy of the extraction and quantification methods were calculated as the percent relative standard deviation (%RSD) of the spiked standards and percent spiked standard recovered, respectively. The goal was to achieve 100% accuracy (i.e., recover all spiked-in standard at quantification with minimal loss during run time) and good precision (i.e., have %RSD <15% to ensure reproducibility). Test medium was removed following chemical exposure, and cell viability was evaluated in the same wells by MTT. MTT procedures were as follows: after removal of test medium, 500 uL of 0.5 mg/ml of 3-[4,5-dimethylthiazol-2-y]2,5-diphenyltetrazoliumbromide solution was added to the cells. Following a 4-hour incubation at 37 C and 5% CO2 to allow formazan-crystal formation, the MTT solution was removed and blue formazan salt crystals were solubilized using 500uL anhydrous isopropanol with shaking for 20 minutes. […]
Compound,outcome,AC50
CCCN(CCC)C(=O)SCC,inactive,
S=C([S-])NCCNC(=S)[S-].[Mn+2],inactive,
CN(C)C(=O)Nc1ccc(Cl)c(Cl)c1,inactive,
CC1(C)C(C=C(Cl)Cl)C1C(=O)OCc1cccc(Oc2ccccc2)c1 (stereo not given),inactive,
CCOC(=O)C(C)Oc1ccc(Oc2cnc3cc(Cl)ccc3n2)cc1 (stereo not given),inactive,
CCCCCOC(=O)COc1cc(N2C(=O)C3=C(CCCC3)C2=O)c(F)cc1Cl,inactive,
CC(C)(C)[C@@H](O)[C@@H](Cc1ccc(Cl)cc1)n1cncn1,,5000 nM (active)
CCOC(=O)c1ccc(O)cc1,inactive,
C#C[C@]1(O)CC[C@H]2[C@@H]3CCC4=CC(=O)CC[C@@H]4[C@H]3CC[C@@]21CC,,2400 nM (active)
O=C(Nc1ccc([N+](=O)[O-])cc1Cl)c1cc(Cl)ccc1O,inactive,
C=CCOC(Cn1ccnc1)c1ccc(Cl)cc1Cl (stereo not given),,159 nM (active)
CCCCOC(=O)[C@@H](C)Oc1ccc(Oc2ccc(C(F)(F)F)cn2)cc1,inactive,
CC(=O)S[C@@H]1CC2=CC(=O)CC[C@]2(C)[C@H]2CC[C@@]3(C)[C@@H](CC[C@@]34CCC(=O)O4)[C@H]12,,1830 nM (active)
CCCCC(CC)CN1C(=O)C2C3C=CC(C3)C2C1=O (stereo not given),inactive,
CSC(=O)c1cccc2nnsc12,inactive,
S=C(S)NCCNC(=S)S.[Mn+2].[S-]C([S-])=NCCN=C([S-])[S-].[Zn+2],inactive,
c1ccc2[nH]c(-c3cscn3)nc2c1,inactive,
C#CCOC(=O)[C@@H](C)Oc1ccc(Oc2ncc(Cl)cc2F)cc1,inactive,
C[C@]12C[C@H](O)[C@H]3[C@@H](CCC4=CC(=O)CC[C@@]43C)[C@@H]1CC[C@@H]2C(=O)CO,inactive,
Oc1ccc(C(c2ccc(O)cc2)C(Cl)(Cl)Cl)cc1,,399 nM (active)
